Consider 40 compounds from PubChem BioAssay (Tox21).

Molecules are shown by their SMILES. Unmarked numbers belong to inactive results. Entries that show only a call come without a potency. The source made the active and inactive calls. The call rests on the fitted dose curve.

Thyrotropin-releasing hormone receptor (Homo sapiens), sequence (P34981 whole entry, looked up): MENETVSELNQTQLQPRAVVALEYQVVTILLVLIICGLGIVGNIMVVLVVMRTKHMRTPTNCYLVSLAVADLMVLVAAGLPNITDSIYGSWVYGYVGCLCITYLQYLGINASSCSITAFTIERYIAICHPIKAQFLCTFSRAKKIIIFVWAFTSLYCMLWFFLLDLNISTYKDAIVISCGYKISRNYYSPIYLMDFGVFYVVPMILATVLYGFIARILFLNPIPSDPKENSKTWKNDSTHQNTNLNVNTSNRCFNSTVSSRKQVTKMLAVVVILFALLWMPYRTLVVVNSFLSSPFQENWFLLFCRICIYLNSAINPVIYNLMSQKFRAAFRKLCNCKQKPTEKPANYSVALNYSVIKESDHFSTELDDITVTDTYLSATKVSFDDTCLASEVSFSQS

This assay addresses Thyrotropin-releasing hormone receptor (Homo sapiens) (UniProt P34981). Kind of assay: qHTS assay to identify small molecule agonists of the thyrotropin-releasing hormone receptor (TRHR) signaling pathway (AID 1346891).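 Further: HEK293 cells expressing TRHR with calcium dye readout.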 The note with it: TRHR-HEK293 calcium fluorescence, agonist mode; series mostly up to 57.6 µM. An excerpt:
National Center for Advancing Translational Sciences [NCATS] NIH Chemical Genomics Center [NCGC] U.S. Environmental Protection Agency [EPA] National Institutes of Environmental Health Sciences [NIEHS] National Toxicology Program [NTP] Assay overview: Thyrotropin-releasing hormone (TRH) receptor (TRHR) is a G-protein-coupled receptor which binds the tripeptide thyrotropin releasing hormone. TRHR is found in the brain and, when bound by TRH, acts (through phospholipase C) to increase intracellular inositol trisphosphate. It plays a crucial role in the anterior pituitary where it controls the synthesis and secretion of thyroid stimulating hormone and prolactin. The TRHR-Hek293 assay is a cell-based assay, and it has the potential to screen G protein-coupled receptors. A compound/drug can either activate (agonist) or suppress (antagonist) GPCRs that can be monitored by levels of intracellular calcium. Using this assay, the Tox21 10K compound library was screened to identify potential TRHR agonists.
Assay Protocol Summary: The TRHR-Hek293 cells were dispensed at 1500cells/4uL/well in 1536-well black-clear bottom plates using a Multidrop dispenser. After the assay plates were incubated at a 37 C/5% CO2 incubator for 18 hours, 4 uL of Dye-Loading Solution was added to each well. The plates were incubated at 37 C for 2 hours. For agonist mode, 23 nL of compounds dissolved in DMSO, positive controls or DMSO only was transferred to the assay plate by a pin tool. The fluorescence intensity in the plates was measured using FDSS 7000EX kinetic plate reader for 3 min at 1 sec intervals. Each test compound was measured at 15 concentrations and in triplicates.
A general note: Quantitative high-throughput screening tests each substance at several concentrations.
Take `CN1CCN(N)CC1`: the Potency result was “inactive”. For the compound `O=C1Nc2ccc([N+](=O)[O-])cc2C1=O`, the Potency entry was “inactive”. For `CN1CCN(c2c(F)cc3c(=O)c(C(=O)O)cn4c3c2SCC4)CC1`, the Potency entry was “inactive”. For the compound `CN(C)Cc1ccccc1`, the Potency result was “inactive”.

Turning to `C[C@@H]1CN(c2c(F)c(F)c3c(=O)c(C(=O)O)cn(C4CC4)c3c2F)C[C@H](C)N1`, the activation is 0.0488% [at 11.8 µM]. For the compound `OCCN(CCO)CCN(CCO)CCO`, the Potency entry is “inactive”. In the case of `Cc1ccc(C)c(N)c1`, the Potency result was “inactive”. As to `CCCCN1C[C@H](O)[C@@H](O)[C@H](O)[C@H]1CO`, the Potency result is “inactive”. Turning to `CN1[C@@H]2CC[C@H]1CC(OC(=O)c1c[nH]c3ccccc13)C2` (stereo not given in full), the Potency result was “inactive”. With `Cc1cc2c(s1)Nc1ccccc1N=C2N1CCN(C)CC1`, the Potency entry was “inactive”. As to `CCCC(CCC)(C(=O)OCC)C(=O)OCC`, the Potency entry is “inactive”. As for `C[C@@H]1CN(c2c(F)c(N)c3c(=O)c(C(=O)O)cn(C4CC4)c3c2F)C[C@H](C)N1`, the activation is -0.407% [at 11.8 µM].

`C=O`: the Potency entry was “inactive”. Still for that read-out and setting: the same measure for `CCCOCCC`: “inactive”. Turning to `CN1CCC[C@@H]1Cc1c[nH]c2ccc(CCS(=O)(=O)c3ccccc3)cc12`, the Potency entry is “inactive”. The same measure, in the same setting: as for `C=CCCCCCCCCO`, the entry is “inactive”; as for `NC1=NCC2c3ccccc3Cc3ccccc3N12` (stereo not given), “inactive”. As for `CCN(CC)CCNC(=O)COc1ccc(Cl)cc1`, the Potency result is “inactive”.

On to `CCOc1ccc2nc(N)sc2c1`, for which the Potency result is “inactive”. Still for that read-out and setting: as for `C=C(C)C(=O)OCCOP(=O)(O)O`, the entry is “inactive”. On to `CC(C)NC[C@@H](O)COc1cccc2ccccc12`, for which the Potency result is “inactive”.

For the compound `CCCCCCCCc1ccc(S(=O)(=O)O)cc1`, the Potency result was “inactive”. In the case of `CC(C)c1ccccc1`, the Potency result was “inactive”. For `CCN[C@H]1CN(CCCOC)S(=O)(=O)c2sc(S(N)(=O)=O)cc21`, the Potency entry was “inactive”.

On to `CO[C@@]1(NC(=O)CSCC#N)C(=O)N2C(C(=O)O)=C(CSc3nnnn3C)CS[C@@H]21`, for which the Potency entry is “inactive”. Same read-out and setting: as for `O=C(O)[C@@H](O)[C@H](O)[C@H](O)[C@@H](O)C(=O)O`, the entry is “inactive”; as for `OCCN1CCN(CCO)CC1`, “inactive”. For the compound `CCC(=O)c1ccc2c(c1)N(CCCN(C)C)c1ccccc1S2`, the Potency result was “inactive”. As for `CC(Oc1c(Cl)cccc1Cl)C1=NCCN1` (stereo not given), the Potency entry is “inactive”.

Consider `CCCCNCCCC`, for which the Potency entry was “inactive”. Regarding `O=C1CCN(c2ccccc2)N1`, the Potency entry was “inactive”. As for `CC(CNC1CCCCC1)OC(=O)c1ccccc1` (stereo not given), the Potency entry is “inactive”.

For the compound `O=C1N(c2ccccc2)c2ccccc2C1(Cc1ccncc1)Cc1ccncc1`, the Potency entry is “inactive”. `CCCCc1ccc2nc(NC(=O)OC)[nH]c2c1`: the Potency result was “inactive”. Regarding `O=C(O)CN(CCN(CC(=O)O)CC(=O)O)CCN(CC(=O)O)CC(=O)O`, the activation is -0.051% [at 11.8 µM]. As to `Cc1ccc([N+](=O)[O-])cc1Cl`, the Potency entry is “inactive”. Still for that read-out and setting: as for `O=C1CCC(C2CCCCC2)CC1`, the entry is “inactive”. For `CCC/C=C/CO`, the Potency result is “inactive”. For `CNCCC(Oc1ccccc1OC)c1ccccc1` (stereo not given), the Potency result was “inactive”. Still for that read-out and setting: the same measure for `CC(C)C(=O)OC/C=C/c1ccccc1`: “inactive”.
